The panel holds about 79,000 compounds, 15% with a hit somewhere; the sample as a whole holds those more often. A number with no mark means an inactive call. Activity calls are given as the source filed them. Cut-off read from the data, not from the text of the source: active = growth inhibition above about 70%; inactive = the rest.

For 10 compounds, growth inhibition results are on record in PubChem BioAssay (NCI).

Test [1] can be described thus: NCI Yeast Anticancer Drug Screen. Data for the rad50 strain (AID 155).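 Note: 0% = growth of vehicle-only cultures of the same strain.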 The settings on record: S. cerevisiae rad50 strain growth inhibition, active compounds read high. An outline of the steps:
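Vehicle-treated cultures provide the reference for the growth inhibition reported for compound-exposed, repair-deficient yeast.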

Test [2] in a line: NCI Yeast Anticancer Drug Screen. Data for the mec2-1 strain (AID 157). The settings on record: S. cerevisiae mec2-1 strain, active compounds read high. Summed up: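 Cells of the genetically defined mec2-1 yeast strain are incubated with test compound. Inhibition of growth is calculated against vehicle-treated controls.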
A short description of test [3]: NCI Yeast Anticancer Drug Screen. Data for the sgs1 mgt1 strain (AID 161).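 Note: 0% = growth of cultures given vehicle only.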 The following applies: S. cerevisiae sgs1 mgt1 strain, active compounds read high. An outline of the steps: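 Mutant yeast exposed to compound; growth scored against vehicle-only wells.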
The nature of test [4]: NCI Yeast Anticancer Drug Screen. Data for the cln2 rad14 strain (AID 165).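 Note: 0% = growth equal to vehicle treated cultures.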 The settings on record: S. cerevisiae cln2 rad14 strain, active compounds read high. An outline of the steps:
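The screen exposed genetically defined yeast (cln2 rad14) to test compounds and scored growth inhibition relative to vehicle-treated controls.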

The nature of test [5]: NCI Yeast Anticancer Drug Screen. Data for the bub3 strain (AID 167). The following applies: S. cerevisiae bub3 mutant strain, active compounds read high. An outline of the steps: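 Mutant yeast screening strain plus compound; vehicle-treated cultures serve as the 0% inhibition reference.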
The nature of test [6]: NCI Yeast Anticancer Drug Screen. Data for the mlh1 rad18 strain (AID 175). The settings on record: S. cerevisiae mlh1 rad18 strain growth inhibition, active compounds read high. Summed up: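 Compound-treated yeast growth, normalised to vehicle controls. Strain bears defined DNA repair mutations.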
The mark [7] stands for this setting: at 5.0 µM (retest, dose inferred, filed as 0.5).
Setting [8] is: at 50.0 µM (retest, dose inferred, filed as 5.0).

Consider `CCCCCCCCCCCCCCC/C([O-])=N/[N+](C)(C)CC(C)O` (stereo not given), for which the growth inhibition in test [1] (setting [7]) was 98% (active); in test [1] (setting [8]), 98% (active); in test [1] (at 50.0 µM) it was 90.9% (active); in test [2] (setting [7]) it was 99% (active); in test [2] (setting [8]) it was 98% (active); in test [2] (at 50.0 µM), 91.2% (active). The growth inhibition in test [3] (setting [7]) is 99% (active); in test [3] (setting [8]), 99% (active); in test [3] (at 50.0 µM), 92% (active); in test [4] (setting [7]), 99% (active); in test [4] (setting [8]), 98% (active); in test [4] (at 50.0 µM), 88.2% (active). The growth inhibition in test [5] (setting [7]) was 99% (active); in test [5] (setting [8]), 98% (active); in test [5] (at 50.0 µM), 91.5% (active); in test [6] (setting [7]), 98% (active); in test [6] (setting [8]), 97% (active); in test [6] (at 50.0 µM), 89.9% (active).

Regarding `COc1ccc(OC)c(/C=C2/C(=O)ON=C2C)c1`, the growth inhibition is -14% in test [1] (setting [7]); 7% in test [1] (setting [8]); 42.4% in test [1] (at 50.0 µM); -11% in test [2] (setting [7]); 5% in test [2] (setting [8]); 54.4% in test [2] (at 50.0 µM). In addition, the growth inhibition in test [3] (setting [7]) is 1%; in test [3] (setting [8]) it was 27%; in test [3] (at 50.0 µM), 70% (active); in test [4] (setting [7]), 0%; in test [4] (setting [8]) it was 14%; in test [4] (at 50.0 µM) it was 22%. Further, the growth inhibition in test [5] (setting [7]) was 11%; in test [5] (setting [8]), 23%; in test [5] (at 50.0 µM), 43.5%; in test [6] (setting [7]), 8%; in test [6] (setting [8]), 23%; in test [6] (at 50.0 µM), 22.7%.

As to `COc1cccc2c1C(=O)c1c(O)c(CCl)cc(O)c1C2=O`, the growth inhibition in test [1] (setting [7]) was 44%; in test [1] (setting [8]), 97% (active); in test [1] (at 50.0 µM) it was 94% (active); in test [2] (setting [7]) it was 23%; in test [2] (setting [8]) it was 91% (active); in test [2] (at 50.0 µM), 76.5% (active). The growth inhibition was 47% in test [3] (setting [7]); 96% (active) in test [3] (setting [8]); 95.2% (active) in test [3] (at 50.0 µM); 17% in test [4] (setting [7]); 96% (active) in test [4] (setting [8]); 91.5% (active) in test [4] (at 50.0 µM). For the same compound, the growth inhibition in test [5] (setting [7]) is 3%; in test [5] (setting [8]), 49%; in test [5] (at 50.0 µM) it was 21.8%; in test [6] (setting [7]) it was 35%; in test [6] (setting [8]) it was 97% (active); in test [6] (at 50.0 µM) it was 94.6% (active).

Take `Cc1c2c(c(C)c3c1OC(C)(C)CC3)OC(C)(C)CC2`: the growth inhibition was -10% in test [1] (setting [7]); -4% in test [1] (setting [8]); 34.6% in test [1] (at 50.0 µM); -13% in test [2] (setting [7]); -7% in test [2] (setting [8]); 77.2% (active) in test [2] (at 50.0 µM). Besides, the growth inhibition in test [3] (setting [7]) is -14%; in test [3] (setting [8]), 8%; in test [3] (at 50.0 µM) it was 62.2%; in test [4] (setting [7]), -6%; in test [4] (setting [8]), 0%; in test [4] (at 50.0 µM), 46.5%. The growth inhibition was -5% in test [5] (setting [7]); -5% in test [5] (setting [8]); 11.2% in test [5] (at 50.0 µM); -13% in test [6] (setting [7]); -7% in test [6] (setting [8]); 98.2% (active) in test [6] (at 50.0 µM).

With `COC(=O)CCN1c2ccccc2Sc2ccccc21`, the growth inhibition was -14% in test [1] (setting [7]); 38% in test [1] (setting [8]); 48.8% in test [1] (at 50.0 µM); -23% in test [2] (setting [7]); 21% in test [2] (setting [8]); 23.1% in test [2] (at 50.0 µM). Besides, the growth inhibition in test [3] (setting [7]) is -13%; in test [3] (setting [8]), 30%; in test [3] (at 50.0 µM) it was 47.5%; in test [4] (setting [7]), 31%; in test [4] (setting [8]), 42%; in test [4] (at 50.0 µM) it was 23.4%. The growth inhibition in test [5] (setting [7]) is 16%; in test [5] (setting [8]), 62%; in test [5] (at 50.0 µM), 12.1%; in test [6] (setting [7]), -15%; in test [6] (setting [8]) it was 49%; in test [6] (at 50.0 µM), 64.7%.

As for `CC(=O)O[C@@H]1[C@@H](O)[C@H]2O[C@@H]3C=C(C)CC[C@]3(CO)[C@]1(C)[C@@]21CO1`, the growth inhibition in test [1] (setting [7]) is 34%; in test [1] (setting [8]), 93% (active); in test [1] (at 50.0 µM), -11.2%; in test [2] (setting [7]), 28%; in test [2] (setting [8]), 96% (active); in test [2] (at 50.0 µM), -22.9%. Further, the growth inhibition in test [3] (setting [7]) is 33%; in test [3] (setting [8]), 95% (active); in test [3] (at 50.0 µM) it was 5.35%; in test [4] (setting [7]), 52%; in test [4] (setting [8]) it was 98% (active); in test [4] (at 50.0 µM) it was -11.7%. Also, the growth inhibition in test [5] (setting [7]) was 13%; in test [5] (setting [8]) it was 98% (active); in test [5] (at 50.0 µM), 9.3%; in test [6] (setting [7]), 33%; in test [6] (setting [8]) it was 95% (active); in test [6] (at 50.0 µM), 91.8% (active).

For `NS(=O)(=O)c1ccc(NC(=O)Cc2nc3ccccc3s2)cc1`, the growth inhibition in test [1] (setting [7]) was 36%; in test [1] (setting [8]) it was 99% (active); in test [1] (at 50.0 µM), 91% (active); in test [2] (setting [7]) it was 40%; in test [2] (setting [8]), 99% (active); in test [2] (at 50.0 µM) it was 91% (active). Also, the growth inhibition was 54% in test [3] (setting [7]); 100% (active) in test [3] (setting [8]); 93.2% (active) in test [3] (at 50.0 µM); 31% in test [4] (setting [7]); 94% (active) in test [4] (setting [8]); 90.7% (active) in test [4] (at 50.0 µM). Moreover, the growth inhibition was 49% in test [5] (setting [7]); 99% (active) in test [5] (setting [8]); 92% (active) in test [5] (at 50.0 µM); 65% in test [6] (setting [7]); 99% (active) in test [6] (setting [8]); 91.2% (active) in test [6] (at 50.0 µM).

As for `O=C(CC(=O)c1ccccc1)CC(O)(c1ccccc1)c1ccccc1`, the growth inhibition in test [1] (setting [7]) is 30%; in test [1] (setting [8]) it was 90% (active); in test [1] (at 50.0 µM), 84.9% (active); in test [2] (setting [7]), 32%; in test [2] (setting [8]) it was 94% (active); in test [2] (at 50.0 µM) it was 89.1% (active). Also, the growth inhibition in test [3] (setting [7]) is 26%; in test [3] (setting [8]) it was 89% (active); in test [3] (at 50.0 µM), 89.7% (active); in test [4] (setting [7]) it was 27%; in test [4] (setting [8]) it was 72% (active); in test [4] (at 50.0 µM) it was 87.6% (active). Besides, the growth inhibition in test [5] (setting [7]) was 42%; in test [5] (setting [8]), 94% (active); in test [5] (at 50.0 µM) it was 87.9% (active); in test [6] (setting [7]) it was 42%; in test [6] (setting [8]), 88% (active); in test [6] (at 50.0 µM) it was 86.5% (active).

Take `O=C1c2ccc3ccccc3c2CCC1[n+]1ccc2ccccc2c1` (stereo not given): the growth inhibition is 1% in test [1] (setting [7]); 57% in test [1] (setting [8]); 53.4% in test [1] (at 50.0 µM); 11% in test [2] (setting [7]); 76% (active) in test [2] (setting [8]); 77.3% (active) in test [2] (at 50.0 µM). The growth inhibition was 7% in test [3] (setting [7]); 79% (active) in test [3] (setting [8]); 70.7% (active) in test [3] (at 50.0 µM); -5% in test [4] (setting [7]); 29% in test [4] (setting [8]); 83.6% (active) in test [4] (at 50.0 µM). The growth inhibition in test [5] (setting [7]) was -4%; in test [5] (setting [8]), 63%; in test [5] (at 50.0 µM) it was 71% (active); in test [6] (setting [7]), 15%; in test [6] (setting [8]) it was 85% (active); in test [6] (at 50.0 µM) it was 69.5%.

Consider `C=CCOc1ccccc1C(=O)OC`, for which the growth inhibition was 3% in test [1] (setting [7]); 0% in test [1] (setting [8]); -4.6% in test [1] (at 50.0 µM); 6% in test [2] (setting [7]); -4% in test [2] (setting [8]); 7.9% in test [2] (at 50.0 µM). Moreover, the growth inhibition in test [3] (setting [7]) was -1%; in test [3] (setting [8]), -5%; in test [3] (at 50.0 µM), 7.2%; in test [4] (setting [7]), 5%; in test [4] (setting [8]), -4%; in test [4] (at 50.0 µM), 30.9%. The growth inhibition was -3% in test [5] (setting [7]); -10% in test [5] (setting [8]); -2.45% in test [5] (at 50.0 µM); 3% in test [6] (setting [7]); -1% in test [6] (setting [8]); 0.3% in test [6] (at 50.0 µM).
